# Experimental data from the supplement of paper PMC3334620.
# Over roughly 33,000 sequences, “E-score (-0.5 to 0.5)” has its median near -0.035; the highest 2% begin near 0.34. The sample holds the highest values, similar sequences and a random draw of the others, so the mix is not that of the screen.
# Biological target: T1, Mot3 (UniProt P54785)
# T1 sequence: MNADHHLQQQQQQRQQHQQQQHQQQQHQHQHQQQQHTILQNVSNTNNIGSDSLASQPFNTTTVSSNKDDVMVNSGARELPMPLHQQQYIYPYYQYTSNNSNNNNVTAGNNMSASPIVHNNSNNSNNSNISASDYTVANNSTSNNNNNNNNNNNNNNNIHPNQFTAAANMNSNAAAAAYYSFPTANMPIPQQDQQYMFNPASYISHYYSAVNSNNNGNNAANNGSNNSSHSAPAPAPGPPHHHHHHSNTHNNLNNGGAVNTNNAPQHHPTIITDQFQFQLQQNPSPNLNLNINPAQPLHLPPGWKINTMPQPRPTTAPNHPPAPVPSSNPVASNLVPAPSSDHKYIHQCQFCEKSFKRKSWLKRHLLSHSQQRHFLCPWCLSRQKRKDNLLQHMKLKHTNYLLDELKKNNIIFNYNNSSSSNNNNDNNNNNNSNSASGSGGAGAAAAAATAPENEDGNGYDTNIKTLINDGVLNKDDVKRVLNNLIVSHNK
# Test: PBM E-score (8-mer binding enrichment) (E-score (-0.5 to 0.5)); higher = stronger / more preferred TF binding
# Conditions: protein concentration: 200 nM; construct: GST-full length
# Outline: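 Universal all-10-mer Agilent arrays, double-stranded by primer extension on fresh or once-stripped slides, were probed with about 100-200 nM GST-tagged yeast transcription factors made by PURExpress. Fluorescent anti-GST detected bound protein, and masliner normalised the scans. E-scores from the Universal PBM Analysis Suite were given to each ungapped eight-base word pooled with its reverse complement.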
row,Sequence,PBM E-score
1,ACATTACA,0.357
2,AGATAGCG,-0.0829
3,CTGTTTTA,0.0859
4,TACAAGCA,0.284
5,CTTTACAC,0.415
6,GCTTACAC,0.178
7,ATTACGCG,0.377
8,CACCTTAA,0.0232
9,CTCCTTGA,-0.122
10,AGGTAATC,0.344
11,TAACTCCA,-0.179
12,CGGTACGC,-0.174
13,CTAACACA,0.313
14,GCTTGTAA,0.318
15,ATACTGCC,-0.204
16,AAATGCGG,-0.0946
17,AAAAGGAG,0.0569
18,TATCTTAA,0.153
19,AAGGTACC,0.419
20,AATTTACC,0.153
21,AAACAGCG,0.0286
22,ACTACATG,0.362
23,CAGAAACA,0.0657
24,TCCCCCCA,-0.354
25,CCGGATGC,-0.24

row,Sequence,PBM E-score
1,GCTATGTA,0.341
2,ATTACGGG,-0.00149
3,ACGAAACT,-0.0505
4,AGAGCCTG,0.341
5,CGGAGGTA,-0.0405
6,CGGCACAG,-0.274
7,ACACTCCA,-0.141
8,GCACAAGC,0.117
9,AAATACAG,0.212
10,ACTGTTGG,-0.221
11,GCATAGGC,0.166
12,ATGCGTGG,-0.214
13,GCTAGGCA,0.446
14,GCACTCCC,-0.112
15,GATTGTCC,-0.0522
16,GGGCAAAA,0.0722
17,CCCATCTC,-0.269
18,TACCTAGA,0.252
19,CGGCACTA,-0.184
20,AACACATA,0.312
21,AATAGACG,-0.138
22,AGCATCCT,-0.268
23,ACATGTCG,0.246
24,CCAGGCGA,-0.155
25,AGTCTGAA,-0.204

row,Sequence,PBM E-score
1,ATATTGGA,0.0164
2,CCTAGGCA,0.459
3,TGATGTAA,0.281
4,GACATGCA,0.203
5,CTCATGGA,0.261
6,CTAGGCAC,0.485
7,CTGGCCCC,-0.215
8,ACAAAGGC,0.36
9,ATGCAGGG,-0.153
10,AGGAACCA,0.419
11,CAGCGTAC,-0.0299
12,CTGGCACC,-0.232
13,ACGGTACT,-0.207
14,AGTGTGCG,-0.149
15,TAGCGGAA,-0.15
16,ACCAGGCA,0.446
17,ATGTTAAC,0.397
18,AATCGACA,0.201
19,AGGCGTTG,0.185
20,CCATTGAA,0.0844
21,CTCAGGGA,-0.251
22,CGAGCGCC,-0.0813
23,GTTGTAAA,0.31
24,GACATGTC,0.191
25,CCCTGAAA,-0.0551

row,Sequence,PBM E-score
1,GGAAGGTA,0.251
2,GTCGCACA,-0.125
3,GAGGTACA,0.192
4,AAACTGCA,-0.0533
5,AACATGTA,0.42
6,GCAAGACC,-0.0597
7,AAGTTCAT,-0.132
8,ATGGAAAG,0.0416
9,CGTAGGAA,0.351
10,ATCCTGCG,0.0225
11,ACACATGG,0.144
12,CAAATGTA,0.272
13,GGATGTAA,0.295
14,AAACCTCG,-0.21
15,CCCACTGC,-0.32
16,ACCATGTC,0.223
17,ATCACATG,0.195
18,ATCTACAC,0.375
19,CACGCTGG,-0.0203
20,AAAGCGTA,0.0441
21,CAGCCAGA,-0.3
22,ATGCCTTA,0.342
23,ATGAGGCG,-0.119
24,CGTGTATA,0.4
25,AATTGGTA,0.113

row,Sequence,PBM E-score
1,CGGGGCTA,-0.291
2,TCTACTAA,0.0381
3,AGTTCGAC,0.0301
4,CCGAGACG,-0.0781
5,CAAGGTAG,0.0907
6,CCTGTAAG,0.282
7,CTTCCCTA,-0.206
8,TACAGGAA,0.43
9,GCTCCTAA,0.118
10,ACTCTACA,0.174
11,AAATGTAC,0.227
12,AAAAGGCG,0.278
13,TATTACAA,0.297
14,ATCCGGAG,-0.0342
15,ACGGCAGG,-0.17
16,ATGTCCTA,-0.0455
17,AACATGCT,0.308
18,ACTCCAGG,0.0384
19,AGTTTACC,0.0908
20,AATTTACA,0.382
21,ATGGAAAA,-0.0018
22,ATGCCTTG,0.267
23,GTGTAACA,0.343
24,ATATGTAA,0.346
25,GGGCACGA,0.163

row,Sequence,PBM E-score
1,GACTACCA,-0.0944
2,CCCCTTGC,-0.152
3,TCCTGTAA,0.338
4,ACGCGGAG,0.105
5,AGGCACAC,0.487
6,CAAGGCGC,0.191
7,ACATGATA,0.35
8,CTAGCACC,-0.0791
9,TGAGGAAA,0.0921
10,AGCTACAG,-0.0877
11,ATCTACAT,0.349
12,GTACACAA,0.323
13,ACAACATA,0.307
14,TAATTAGA,0.0891
15,AACCAGGT,-0.172
16,GCTTGGCA,-0.105
17,AATTTTAT,0.0903
18,AGTGTCAA,-0.0255
19,CGTTTACC,0.0878
20,AGGGTACC,0.0598
21,AAGGTATA,0.113
22,TAAAGGAA,0.383
23,GATTAACA,0.338
24,ATCGCCAG,-0.289
25,AAATCGCC,-0.255

row,Sequence,PBM E-score
1,ACGCTTAA,0.114
2,CCCGTTGA,-0.205
3,CGTTCCTA,0.455
4,ACCTCGCA,-0.0135
5,CTGTTTAC,0.28
6,CCGTTAAG,-0.0319
7,TCTAGGAA,0.315
8,CTACTCGA,0.0146
9,CCAGACGG,-0.383
10,AATACATG,0.413
11,AGTAGGCA,0.481
12,AGGCATCG,0.404
13,AAACGTGA,0.178
14,CGCGTGTA,0.375
15,CAAGTCGG,-0.254
16,AGAACGCT,-0.186
17,CGGAACCC,-0.0527
18,ACACGCGT,0.36
19,CAAGGCAA,0.479
20,GCTACCAC,-0.216
21,CTGTGTGA,0.181
22,TTAGGGAA,0.0178
23,AAGCAGAA,0.108
24,ATTCCATG,0.0576
